# Results from PubChem BioAssay (NCI).
# Compounds without any hit were thinned out: in the full panel of roughly 83,000, 20% have a hit.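 Single-concentration screen, 48 h exposure, 96-well plates. Endpoint: percent growth. Below 10 = active.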 Activity calls are given as the source filed them.
# Tested on: OVCAR-8 ovarian
# Test: NCI-60 one-dose screen, 48 h (100 = growth as untreated, 0 = no growth, -100 = all killed)
# Details: 10 µM unless noted
row,Compound,growth
1,COc1cc2c(c(OC)c1OC)C(=O)/C(=C/c1cc(C)c(O)c(C)c1)S2,41.5% (inactive)
2,COc1cc(CNC(=O)/C=C/C=C/c2ccc3c(c2)OCO3)ccc1OCc1cn(-c2ccc(Cl)c(Cl)c2)nn1,11.3% (inactive)
3,COc1ccccc1C(=O)NC(=S)Nc1ccc(-c2nc3ccccc3[nH]2)cc1,53.1% (inactive)
4,O=C(/C=C/C12c3ccccc3C(c3ccccc31)C1C(=O)N(c3ccccc3)C(=O)C12)c1ccc(Cl)cc1 (stereo not given),30.7% (inactive)
5,COc1cc(NC(=O)c2cccc(-c3cc(=O)c4c(O)c(OC)c(OC)cc4o3)c2)cc(OC)c1OC,23.1% (inactive)
6,Nc1c(C(=O)c2ccc(Cl)s2)sc2nc3c(cc12)CCCC3,105% (inactive)
7,N#Cc1c(-c2ccccc2)nc(SCC2CO2)nc1N1CCOCC1 (stereo not given),81.8% (inactive)
8,CCCCN(CCCC)CCCn1c(=O)c2sc3ncccc3c2n2nnc(-c3ccccc3)c12,96.4% (inactive)
9,CC1(C)CC(=O)c2c(ccc(C(=O)C[C@H](N)CO)c2N)O1,32.4% (inactive)
10,COc1ccc(NC(=O)c2cccc(-c3cc(=O)c4c(O)c(OC)c(OC)cc4o3)c2)cc1,80.6% (inactive)
11,CCn1c(Sc2nnc(NC(C)=O)s2)nc2c1c(=O)n(C)c(=O)n2C,99.7% (inactive)
12,COc1cc(NC(=O)c2cccc(-c3cc(=O)c4c(OC)c(OC)c(OC)cc4o3)c2)cc(OC)c1OC,30.9% (inactive)
13,CN(C)CN1CCN(c2ccc3nc(-c4ccc5nc(-c6ccc(C(F)(F)F)cc6)[nH]c5c4)[nH]c3c2)CC1,53% (inactive)
14,COc1ccc(C2CC(c3ccc4ccccc4c3)=NN2c2nc(O)c(C3=c4cc(Cl)ccc4=NC3=O)s2)cc1 (stereo not given),-16.1% (active)
15,NS(=O)(=O)c1cnccc1-n1ccc(=O)c(S(N)(=O)=O)c1,100% (inactive)
16,O=C(/C=C/C12c3ccccc3C(c3ccccc31)C1C(=O)N(c3ccc(Cl)cc3)C(=O)C12)c1ccccn1 (stereo not given),21.1% (inactive)
17,O=C1CC(c2ccc3c(c2)OCO3)Nc2cc3c(cc21)OCO3 (stereo not given),12.7% (inactive)
18,C=CCOc1cccc(/C=C2\SC(=Nc3ccc(O)cc3)NC2=O)c1,27.4% (inactive)
19,Cc1cc(-c2ccc(N(C)C)cc2)c2sc(=O)[nH]c2n1,76.9% (inactive)
20,O=C1NC(=S)S/C1=C\N1N=C(c2ccc(Cl)cc2)CC1c1ccc(F)cc1 (stereo not given),81.3% (inactive)

row,Compound,growth
1,COc1ccccc1NC(=O)Nc1ccc(-c2nc3ccccc3o2)cc1,102% (inactive)
2,O=C(c1ccccc1)c1ccc(N2C(=O)C3C4c5ccccc5C(/C=C/C(=O)c5ccccn5)(c5ccccc54)C3C2=O)cc1 (stereo not given),26.4% (inactive)
3,Cc1ccc2c(n1)C(=O)C(Oc1ccc(F)cc1)=CC2=O,87% (inactive)
4,COc1cc2ccccc2cc1C(=O)NC(=S)Nc1ccc(-c2nc3ccccc3[nH]2)cc1,93.1% (inactive)
5,COc1cc2c(O)n(CCCn3ccnc3)c3c4cnc5cccc(c(=O)c3c2cc1OC)c54,35.3% (inactive)
6,Cc1nn(-c2ccccc2)c2c1C(c1ccc([N+](=O)[O-])cc1)C(C#N)=C(N)O2 (stereo not given),90.9% (inactive)
7,Cc1ccc(S(=O)(=O)N(CC[C@@H]2C[C@H]2c2cc3ccccc3o2)C(=O)NC2CCCCC2)cc1,98.8% (inactive)
8,N#Cc1c(NC(=O)c2ccc(Br)cc2)sc2c1CCCC2,64.6% (inactive)
9,COc1cc(C(=O)Nc2cc(O)c(CC=C(C)C)c(O)c2)cc2c1O[C@]1(C)CC[C@@H](O)C(C)(C)[C@H]1C2,31.3% (inactive)
10,COc1cc(-c2cccc([N+](=O)[O-])c2)c(-c2nc(-c3ccccc3)c(-c3ccccc3)n2C2CC2)cc1OC,62.8% (inactive)
11,O=c1[nH]c(NCc2nnnn2-c2ccc(Br)cc2)nc2sc3c(c12)CCCC3,81.4% (inactive)
12,CN(C)CCOC(=O)Nc1ccc(Cl)cc1,97.5% (inactive)
13,O=C(NC(=S)Nc1ccc(-c2nc3ccccc3[nH]2)cc1)c1ccc2ccccc2c1,28.8% (inactive)
14,O=c1ccn(C2OC(F)(CO)C(O)C2F)c(=O)[nH]1 (stereo not given),98.3% (inactive)
15,Cc1ccc(NC(=O)C(Cl)Cl)cc1,99.5% (inactive)
16,CCCCN1CCN(c2ccc3nc(-c4ccc5nc(-c6cc(OC)c(OC)c(OC)c6)[nH]c5c4)[nH]c3c2)CC1,56.2% (inactive)
17,CCCCCCCCn1cc(C2=C(c3coc4ccc(OC)cc34)C(=O)NC2=O)c2ccccc21,94.2% (inactive)
18,CCCCN1CCN(c2ccc3nc(-c4ccc5nc(-c6ccc(OCC)c(OCC)c6)[nH]c5c4)[nH]c3c2)CC1,-11.9% (active)
19,COc1ccc(C2CC(c3ccccc3)=NN2c2nc(C)c(C(C)=O)s2)cc1 (stereo not given),101% (inactive)
20,O=C(/C=C/C12c3ccccc3C(c3ccccc31)C1C(=O)NC(=O)C12)c1ccccc1 (stereo not given),27.3% (inactive)
